Inconclusive results are not listed. A call without a number means that no potency is given here. Activity calls are given as the source filed them. Unless noted, calls come from the whole dose curve; as a rule, active = well fitted curve in the direction sought with a large enough effect in the repeat runs; inconclusive = weak or mixed curves; inactive = no such curve, though single readings can be large; an effect the other way counts as inactive or inconclusive.
Tests used:
[1] = qHTS assay to identify small molecule antagonists of the estrogen related receptor (ERR) signaling pathway from Tox21 library - cell viability counter screen (AID 1224834); note: nearly all actives have a fitted effect of over 30% in size; note: potency is the fitted concentration of half-maximal effect
Outline: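 In this quantitative HTS format, ERR cells receive compounds in DMSO and are incubated for 17.5 h at 37 C. Live-cell protease activity is then detected with CellTiter-Fluor.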

[2] = biological target: Luciferin 4-monooxygenase (Photinus pyralis) (UniProt P08659); experiment: qHTS assay to identify small molecule inhibitors of firefly luciferase (AID 1224835); note: nearly all actives have a fitted effect of over 25% in size; note: potency is the fitted concentration of half-maximal effect
Luciferin 4-monooxygenase (Photinus pyralis), sequence (P08659 whole entry, looked up): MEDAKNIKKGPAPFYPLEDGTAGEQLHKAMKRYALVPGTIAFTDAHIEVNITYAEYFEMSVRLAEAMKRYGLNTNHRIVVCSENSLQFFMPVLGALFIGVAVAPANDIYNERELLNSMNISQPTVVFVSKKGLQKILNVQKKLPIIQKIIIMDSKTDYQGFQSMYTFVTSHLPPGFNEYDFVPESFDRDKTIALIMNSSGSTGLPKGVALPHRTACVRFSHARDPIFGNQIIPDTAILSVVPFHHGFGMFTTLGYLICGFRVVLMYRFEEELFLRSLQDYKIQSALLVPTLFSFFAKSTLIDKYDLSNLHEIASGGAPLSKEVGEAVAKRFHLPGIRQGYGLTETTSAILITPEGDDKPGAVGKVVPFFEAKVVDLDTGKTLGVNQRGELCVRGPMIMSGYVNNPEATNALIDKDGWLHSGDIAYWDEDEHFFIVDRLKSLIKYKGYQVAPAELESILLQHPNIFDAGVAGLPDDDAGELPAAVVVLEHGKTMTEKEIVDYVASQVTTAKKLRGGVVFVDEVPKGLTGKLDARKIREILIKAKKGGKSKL
Outline: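 Inhibition of purified Photinus luciferase is measured by luminescence. Substrate levels (D-luciferin, ATP) sit at their KM values. Each compound is tested in a concentration series.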

[3] = qHTS assay to identify small molecule agonists of the constitutive androstane receptor (CAR) signaling pathway - cell viability counter screen (AID 1224836); note: nearly all actives have a fitted effect of over 45% in size; note: potency is the fitted concentration of half-maximal effect
Outline: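 HepG2 cells stably carrying hCAR and a CYP2B6-2.2kb reporter; 15-concentration compounds plus PK11195 (final 0.75 uM), 23 hr at 37 C/5% CO2. Viability read by CellTiter-Fluor fluorescence.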

[4] = qHTS assay to identify small molecule antagonists of the constitutive androstane receptor (CAR) signaling pathway - cell viability counter screen (AID 1224837); note: nearly all actives have a fitted effect of over 45% in size; note: potency is the fitted concentration of half-maximal effect
Outline: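 In quantitative HTS format, compounds at 15 concentrations were applied to HepG2 cells double-transfected with hCAR and CYP2B6-2.2kb under 50 nM CITCO stimulation; live-cell protease activity was read after 23 hr via CellTiter-Fluor.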

[5] = biological target: Nuclear receptor subfamily 1 group I member 3 (Homo sapiens) (UniProt Q14994); experiment: qHTS assay to identify small molecule agonists of the constitutive androstane receptor (CAR) signaling pathway (AID 1224839);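 note: HepG2 cells stably carrying human CAR and a CYP2B6 luciferase reporter; series mostly up to about 92 µM; nearly all actives have a fitted effect of over 15% in size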
Nuclear receptor subfamily 1 group I member 3 (Homo sapiens), sequence (Q14994 whole entry, looked up): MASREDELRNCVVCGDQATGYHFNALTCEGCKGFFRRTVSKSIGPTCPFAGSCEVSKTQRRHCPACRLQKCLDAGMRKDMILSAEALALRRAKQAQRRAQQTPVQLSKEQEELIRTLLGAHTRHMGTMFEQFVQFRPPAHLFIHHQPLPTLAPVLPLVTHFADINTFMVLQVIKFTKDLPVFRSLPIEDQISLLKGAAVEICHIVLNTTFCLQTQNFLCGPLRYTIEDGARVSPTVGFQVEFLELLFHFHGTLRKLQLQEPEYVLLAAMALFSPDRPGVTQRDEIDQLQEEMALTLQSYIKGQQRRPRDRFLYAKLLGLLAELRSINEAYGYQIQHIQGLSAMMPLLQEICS
Outline: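 HepG2 cells stably co-transfected with hCAR and a CYP2B6-2.2kb luciferase reporter; compounds at 15 concentrations with 0.75 uM PK11195 present. After 24 hr at 37 C, luciferase read by ONE-Glo luminescence.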

[6] = qHTS assay to identify small molecule antagonists of the estrogen related receptor signaling pathway with the pleiotropic PPARgamma coactivator (PGC) from Tox21 10K library - cell viability counter screen (AID 1224840; active = well fitted cell-killing curve with a large enough effect in the repeat runs, not every such curve was filed as active; note: nearly all actives have a fitted effect of over 40% in size; note: potency is the fitted concentration of half-maximal effect)
Outline: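 Viability counter screen, PGC/ERR cells: 17.5 h compound exposure at 37 C, CellTiter-Fluor fluorescence endpoint.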

[7] = qHTS assay to identify small molecule agonists of the estrogen related receptor signaling pathway with the pleiotropic PPARgamma coactivator (PGC) from Tox21 10K library (AID 1224842); note: nearly all actives have a fitted effect of over 15% in size
Outline: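 Luminescence from One-Glo (30 min, room temperature) measured after PGC/ERR cells had 18 h at 37 C with pinned compound (23 nL in DMSO). Cells had been seeded at 2,000 per well and pre-incubated 6 h.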

[8] = biological target: Nuclear receptor subfamily 1 group I member 3 (Homo sapiens) (UniProt Q14994); experiment: qHTS assay to identify small molecule antagonists of the constitutive androstane receptor (CAR) signaling pathway (AID 1224838); note: nearly all actives have a fitted effect of over 40% in size; note: potency is the fitted concentration of half-maximal effect
Outline: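 CITCO-stimulated (50 nM final) HepG2 cells stably transfected with hCAR and CYP2B6-2.2kb luciferase were exposed to compounds at 15 concentrations for 24 h at 37 C/5% CO2. A luciferase reagent was added and luminescence recorded after 30 min.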

[9] = qHTS assay to identify small molecule antagonists of the estrogen related receptor signaling pathway with the pleiotropic PPARgamma coactivator (PGC) from Tox21 10K library (AID 1224841; call rule not given here; note: actives are mostly falling curves and most rising ones were filed inactive; nearly all actives have a fitted effect of over 50% in size; note: potency is the fitted concentration of half-maximal effect)
Outline: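 In the PGC/ERR line, DMSO solutions of test chemicals are pin-delivered to 2,000 cells/well six hours after dispensing. Following eighteen hours' incubation, One-Glo reagent is added and luminescence recorded.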

Compound | Potency [1] | Potency [2] | Potency [3] | Potency [4] | Potency [5] | Potency [6] | Potency [7] | Potency [8] | Potency [9]
C=C(C)[C@@H]1CCC2=CCC[C@@H](C)[C@]2(C)C1 | inactive | inactive | inactive | inactive | inactive | inactive | inactive | – | –
O=C1CCCCCCCCCCOCCCCO1 | inactive | inactive | inactive | inactive | – | inactive | – | inactive | –
O=C1c2ccccc2C(=O)c2c(O)c(O)cc(O)c21 | 30600 nM (active) | 44800 nM (active) | inactive | inactive | – | – | inactive | inactive | inactive
CC(C)C[C@H](NC(=O)[C@H](CCc1ccccc1)NC(=O)CN1CCOCC1)C(=O)N[C@@H](Cc1ccccc1)C(=O)N[C@@H](CC(C)C)C(=O)[C@@]1(C)CO1 | 133 nM (active) | inactive | 376 nM (active) | 422 nM (active) | – | 3350 nM (active) | inactive | 119 nM (active) | 84.1 nM (active)
C(=C\c1ccccc1)/c1ccccc1 | inactive | 7900 nM (active) | inactive | inactive | – | inactive | – | inactive | –
Cc1cc(O)c(C)c(C)c1O | inactive | inactive | inactive | inactive | inactive | inactive | inactive | – | –
C=C(C)CCCC(C)CCO (centres undefined) | inactive | inactive | inactive | inactive | – | inactive | – | – | –
O=C(Cn1ccnc1[N+](=O)[O-])NCCO | inactive | inactive | inactive | inactive | – | inactive | – | inactive | –
Cc1cc2c(OCC(CNC(C)(C)C)OC(=O)c3ccccc3)cccc2[nH]1 (centres undefined) | inactive | inactive | inactive | inactive | – | inactive | – | inactive | –
CCC(=O)OC | inactive | inactive | inactive | inactive | – | inactive | – | inactive | –
